ELG1 genotox: qHTS screen for small molecules that induce genotoxicity in human embryonic kidney (HEK293T) cells expressing luciferase-tagged ELG1; hit rate 1.3% among 330,000; AID 504466, 2011; HEK293T ELG1-luciferase reporter, luminescence, 16 h; Potency, µM (highest dose often 46 µM), usual class: activators; note: nearly all actives have a fitted effect of over 60% in size
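Screening used a luciferase reporter fused to human ELG1 in HEK293T cells. Luminescence was read on a CCD plate imager after 16 hr exposure and 30 min ONE-Glo incubation.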
SMN2 splice enh: qHTS Assay for Enhancers of SMN2 Splice Variant Expression; AID 1458, 2008; HEK293 SMN2-luciferase splicing reporter, luminescence, 30-36 h; hit rate 2.8% among 210,000; Potency, µM (highest dose often 46.1 µM), usual class: activators; note: nearly all actives have a fitted effect of over 55% in size
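HEK293 cells carry an SMN2 minigene-luciferase reporter in which exon 7 inclusion puts luciferase in frame. Cells were seeded at 2000 cells/well, attached for 10-12 hours, then exposed to compounds for 30-36 hours at 37C before ONE-Glo luminescence.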
Rab9 prom act: qHTS Assay for Rab9 Promoter Activators; Potency, µM (titrated, usually from 9.22 µM), most hits filed as activators; Huh7 Rab9 promoter-luciferase reporter, luminescence, 24 h; AID 485297, 2010; hit rate 2.8% among 320,000; note: nearly all actives have a fitted effect of over 60% in size
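Huh7 cells stably carrying Rab9 promoter–luciferase reporter, plated 1500 cells/well, compound added after 2 h and incubated 24 h at 37 °C; luciferase luminescence then read after 10 min with detection reagent.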
NPC1 prom act: qHTS Assay for NPC1 Promoter Activators. Huh7 NPC1 promoter luciferase reporter, 24 h. Potency, µM (series often up to 9.22 µM), hits mostly activators. hit rate 2.4% among 320,000; note: nearly all actives have a fitted effect of over 60% in size
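Stably transfected Huh7 (NPC1 promoter→luciferase), 1500 cells/well in Opti-MEM + 10% FBS, 2 h settle, then compound 24 h at 37 °C. Luminescence after 10 min with Amplite reagent.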
FLuc counter: qHTS profiling assay for firefly luciferase inhibitor/activator using purifed enzyme and Km concentrations of substrates (counterscreen for miR-21 project). hit rate 6.9% among 360,000. Potency, µM (doses to about 57.5 µM), hits mostly inhibitors. Luciferin 4-monooxygenase (Photinus pyralis), P08659. purified FLuc, Km substrates, luminescence inhibition; note: nearly all actives have a fitted effect of over 55% in size
Target sequence (P08659 whole entry, looked up): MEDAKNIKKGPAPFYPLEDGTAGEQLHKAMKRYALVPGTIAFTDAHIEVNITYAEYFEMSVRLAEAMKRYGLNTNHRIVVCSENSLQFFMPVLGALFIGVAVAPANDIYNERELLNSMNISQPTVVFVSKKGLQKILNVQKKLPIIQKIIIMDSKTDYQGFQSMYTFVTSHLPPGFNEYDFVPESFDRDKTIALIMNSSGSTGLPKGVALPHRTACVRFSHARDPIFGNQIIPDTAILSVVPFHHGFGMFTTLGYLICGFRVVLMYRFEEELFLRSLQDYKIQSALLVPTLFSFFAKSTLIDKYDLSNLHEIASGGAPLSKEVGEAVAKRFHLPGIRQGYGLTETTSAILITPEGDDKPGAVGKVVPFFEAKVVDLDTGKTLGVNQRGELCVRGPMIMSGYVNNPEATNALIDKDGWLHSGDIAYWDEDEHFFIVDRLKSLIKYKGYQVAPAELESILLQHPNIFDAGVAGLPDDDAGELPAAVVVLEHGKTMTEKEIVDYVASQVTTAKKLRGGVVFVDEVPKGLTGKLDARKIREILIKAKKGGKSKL
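Biochemical qHTS of compounds, final roughly 60 µM downward over six points, against 10 nM purified firefly luciferase using Km concentrations of substrates (10 uM D-luciferin, 10 uM ATP) in Tris acetate pH 7.5 buffer; luminescence output.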
Each line names hits and unclear results; the compound was inactive in the other large screens. The list is not random: actives were taken first. Their share in the collection is about 7.4%. Calls come from the whole dose curve; as a rule, active = well fitted curve in the direction sought with a large enough effect; inconclusive = small, poorly fitted or top-dose-only effect, or another doubt; inactive = no such curve, though single readings can be large; an effect the other way counts as inactive or inconclusive.

CCc1ccc(NC(=O)C(=O)NCCc2csc(-c3ccc(C(F)(F)F)cc3)n2)cc1	none (no result: ELG1 genotox, SMN2 splice enh, Rab9 prom act, NPC1 prom act)
CC(=O)Nc1ccc(-c2nc3c(C)cccc3[nH]2)cc1	ELG1 genotox 2.9µM, SMN2 splice enh 3.5µM, Rab9 prom act 1.6µM, NPC1 prom act 2.5µM, FLuc counter 2.4µM
Cn1c(SCc2ccccc2)nnc1-c1cnccn1	Rab9 prom act 6.3µM
CCn1c(SCC(=O)c2ccccc2)nnc1-c1cnccn1	ELG1 genotox 16µM, SMN2 splice enh inconclusive, Rab9 prom act inconclusive, NPC1 prom act inconclusive, FLuc counter 21µM
Clc1nc2c(ccc3ccccc32)[nH]1	Rab9 prom act inconclusive, NPC1 prom act inconclusive, FLuc counter inconclusive (no result: SMN2 splice enh)
CCOc1ccc(/C=N/Nc2nc(C)cs2)c(O)c1	Rab9 prom act 1.8µM, NPC1 prom act 1.6µM, FLuc counter 3.8µM (no result: SMN2 splice enh)
CCOC(=O)c1cccc(NC(=O)c2nn(-c3ccc(OC)cc3)c(=O)c3c2c2ccccc2n3C)c1	none (no result: ELG1 genotox, Rab9 prom act, NPC1 prom act)
CN(C)C1=NC[C@H](Cc2ccccc2)N1CC1CCCCCC1	none (no result: SMN2 splice enh)
O=C(O)CSc1nc2sc3c(c2c(=O)n1Cc1ccccc1)CCCCC3	ELG1 genotox inconclusive, FLuc counter inconclusive (no result: SMN2 splice enh)
Cc1cc(O)c(/C=N/Nc2ccccc2Cl)c(=O)o1	ELG1 genotox inconclusive, NPC1 prom act inconclusive, FLuc counter inconclusive
COc1ccc(-c2cc3cc(OC)c(OC)cc3cn2)cc1	none (no result: SMN2 splice enh, Rab9 prom act, NPC1 prom act, FLuc counter)
O=C(CSc1nnnn1-c1ccccc1)N1N=CCC1c1ccccc1 (stereo not given)	FLuc counter 15µM
Cc1ccc(Cl)cc1NC(=O)Cn1c(=O)n(C(C)C)c(=O)c2oc3ccccc3c21	none (no result: ELG1 genotox, SMN2 splice enh, Rab9 prom act, NPC1 prom act)
Cc1ccc(NC(=S)N2CCCCC2)cc1C	FLuc counter 24µM (no result: SMN2 splice enh)
CCCC(=O)OCC(=O)Nc1ccc(N=Nc2ccccc2)cc1	ELG1 genotox 21µM, SMN2 splice enh 16µM, Rab9 prom act 3.5µM, NPC1 prom act 2.2µM, FLuc counter 9.5µM
COc1ccc(S(=O)(=O)N2CCN(C(=O)c3sccc3-c3ccccc3)CC2)cc1	none (no result: SMN2 splice enh)
CCc1ccccc1-n1c(SCC(=O)Nc2ccc(C)cc2)nc2n[nH]c(C)c2c1=N	none (no result: ELG1 genotox, SMN2 splice enh, Rab9 prom act, NPC1 prom act)
O=C(CSc1nc2cc(Cl)ccc2o1)c1cccs1	ELG1 genotox inconclusive, FLuc counter 19µM
Cc1c(CC(=O)NCCCC(=O)O)c(=O)oc2cc3oc4c(c3cc12)CCCC4	FLuc counter 21.3µM (no result: SMN2 splice enh)
CC(C)(C)C(=O)Nc1ccc(C(=O)COC(=O)C2CC2)cc1	Rab9 prom act 3.5µM, NPC1 prom act inconclusive, FLuc counter 7.6µM (no result: SMN2 splice enh)
CS(=O)(=O)c1cnc2c(S(=O)(=O)c3ccccc3)cnn2c1N	none
Fc1cccc(Cl)c1/C=N/Nc1ccccn1	SMN2 splice enh inconclusive
Cc1nc(SCc2ccc(OCCC(C)C)cc2)n[nH]1	ELG1 genotox inconclusive, SMN2 splice enh inconclusive, Rab9 prom act inconclusive, NPC1 prom act inconclusive, FLuc counter 21.3µM
CC(=O)c1cc2ccc(O)cc2oc1=O	none (no result: SMN2 splice enh)
CC1(C)CC(=O)C(N=Nc2ccc(Cl)cc2)=C(O)C1	ELG1 genotox inconclusive, SMN2 splice enh 14µM, FLuc counter 4.8µM
Cc1cc(C)cc(NC(=O)CS(=O)(=O)c2cccc3nsnc23)c1	none (no result: SMN2 splice enh)
Cc1ccc(C(=O)Nc2cccc(NC(=O)c3ccc(C)c([N+](=O)[O-])c3)n2)cc1[N+](=O)[O-]	none (no result: SMN2 splice enh)
CN(C)c1ccc(/C=N/Nc2nc3ccccc3o2)cc1	ELG1 genotox inconclusive, Rab9 prom act 0.1µM, NPC1 prom act inconclusive, FLuc counter 0.536µM (no result: SMN2 splice enh)
O=C(CSc1nc2ccc(Cl)cc2[nH]1)c1cccs1	FLuc counter 13µM (no result: SMN2 splice enh)
Nc1c(Cl)cc(-c2[nH]c3cc(C(=O)NCCO)ccc3c(=O)c2O)cc1Cl	none (no result: SMN2 splice enh)
c1ccc(-n2ncc3c(N4CCCCC4)ncnc32)cc1	ELG1 genotox 0.461µM, Rab9 prom act inconclusive, NPC1 prom act 0.316µM, FLuc counter 0.269µM
CCOc1ccc(CNC(=O)CCC(=O)n2ncc3ccc(Cl)cc32)cc1	none (no result: SMN2 splice enh)
Cc1ccc(C(=O)Nc2sc(C)c(-c3ccccc3)c2C(N)=O)cc1[N+](=O)[O-]	ELG1 genotox 2.9µM, FLuc counter 3.4µM
Cc1cc(N(CCO)CCO)ccc1N=Nc1cc(F)ccc1F	ELG1 genotox inconclusive, SMN2 splice enh inconclusive, Rab9 prom act inconclusive, NPC1 prom act inconclusive, FLuc counter 24µM
O=C(O)CCC(=O)Nc1ccc(N=Nc2ccccc2)cc1	FLuc counter 11µM
COc1ccccc1OCC(=O)N1CCN(C(=O)c2ccco2)CC1	none (no result: SMN2 splice enh)
Cc1ccc(SCC(=O)Nc2ccc(-c3nc4ccccc4[nH]3)cc2)cc1	ELG1 genotox inconclusive, SMN2 splice enh 5.6µM, Rab9 prom act inconclusive, NPC1 prom act inconclusive
O=C(O)c1cc(-c2ccccc2)n[nH]1	none
CCc1ccc(NC(=O)c2cc(-c3ccco3)on2)cc1	FLuc counter 2.4µM
Cc1cccc(-c2noc(-c3ccoc3C)n2)c1	ELG1 genotox inconclusive, SMN2 splice enh inconclusive, Rab9 prom act 0.71µM, NPC1 prom act 0.35µM, FLuc counter 4.8µM
COc1ccc(-c2cc3cc4c(cc3cn2)OCO4)cc1	ELG1 genotox 0.73µM (no result: SMN2 splice enh, Rab9 prom act, NPC1 prom act, FLuc counter)
O=C(CSc1nnc2sc3ccccc3n12)c1ccco1	ELG1 genotox inconclusive, SMN2 splice enh 11µM, Rab9 prom act inconclusive, FLuc counter 11µM
COCc1c(C(=O)NCCOc2ccc(Cl)cc2)oc2ccccc12	none (no result: SMN2 splice enh, FLuc counter)
COc1ccc(-c2nnc(-c3ccc(F)cc3)o2)cc1	ELG1 genotox 3.7µM, Rab9 prom act 1µM, NPC1 prom act 1.3µM, FLuc counter 2.1µM (no result: SMN2 splice enh)
Cc1csc(N/N=C/c2c(F)cccc2Cl)n1	ELG1 genotox inconclusive, FLuc counter 13µM (no result: SMN2 splice enh)
O=C(Nc1ccc2c(c1)N(S(=O)(=O)c1cccs1)CCC2)c1c(F)cccc1F	none (no result: SMN2 splice enh)
O=C(N/N=C/c1cc(Br)c(Br)o1)c1cccnc1	none
Cc1ccc2nc(SCC(=O)Nc3nnc(SCC(N)=O)s3)[nH]c2c1	FLuc counter 17µM
O=C(NC1CCCCCC1)c1ccc(OCC2CCCO2)cc1 (stereo not given)	ELG1 genotox inconclusive, SMN2 splice enh 13µM, Rab9 prom act 2µM, NPC1 prom act inconclusive, FLuc counter 12µM
Clc1ccc(-c2nc(-c3cnccn3)no2)cc1	ELG1 genotox inconclusive, Rab9 prom act 0.708µM, NPC1 prom act 0.562µM, FLuc counter 2.39µM (no result: SMN2 splice enh)
Cc1cccc(C(=O)NCCc2nc3ccccc3n2Cc2ccc(Cl)cc2)c1	none (no result: ELG1 genotox, Rab9 prom act, NPC1 prom act)
